Assay [1] can be described thus: CCTE_Shafer_MEA_acute_per_burst_spike_number_mean: CCTE's Neural Acute Assay for Average Number of Spikes Per Burst, Shafer Lab (AID 2284015).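 Further: hits are decreases in mean spikes per burst versus baseline.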 In short, it runs like this: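 We recorded spontaneous network firing of rat cortical neurons for 40 min before and 40 min during exposure to compound at 0.03-40 uM, at 37 C. Spikes were detected adaptively at 8x rms noise, and the change in average spikes per burst was fitted against DMSO.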

Assay [2] in a line: CCTE_Shafer_MEA_acute_interburst_interval_mean: CCTE's Neural Acute Assay for Mean Interburst Interval, Shafer Lab (AID 2284016).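 Further: percent change of mean interburst interval versus each well's own pre-dose baseline; curves fitted for decrease in interburst interval relative to DMSO.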 In short, it runs like this: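 MEA recording of spontaneous network bursting in primary rat cortical cultures; mean interburst interval was compared before and after a 40-min compound exposure (0.03-40 uM) and expressed as percent change, relative to DMSO.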

Assay [3] in a line: CCTE_Shafer_MEA_acute_burst_percentage_mean: CCTE's Neural Acute Assay for Percentage of Spikes in a Burst, Shafer Lab (AID 2284017).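 On AC50: curve fitted for loss of signal so potency reflects decreased burst percentage.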 In short, it runs like this:
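Compounds were tested at 0.03-40 uM on primary rat cortical neuron networks grown over microelectrodes, with at least three wells per compound. Spontaneous firing was recorded for 40 min before and 40 min after dosing, and the change in burst percentage was computed per well.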

Assay [4] in a line: CCTE_Shafer_MEA_acute_per_network_burst_spike_number_mean: CCTE's Neural Acute Assay for Average Number of Spikes in a Network Burst, Shafer Lab (AID 2284019). In short, it runs like this:
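Rat cortical cultures, DIV 13/15; spike threshold 8x rms noise, 300-5000 Hz band-pass, 12.5 kHz sampling; wells need >/= 10 active electrodes. Compound 0.03-40 uM, 40 min, 37 C; % change vs own baseline, DMSO negative control.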

Assay [5] is described as follows: CCTE_Shafer_MEA_acute_per_network_burst_spike_number_std: CCTE's Neural Acute Assay for Standard Deviation of Number of Spikes in a Network Burst, Shafer Lab (AID 2284020).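 Further: fitted for decrease in spike-number SD versus DMSO so actives lower it.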 In short, it runs like this: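 Rat cortical cultures, DIV 13/15, 37 C; 20-min stabilisation, 40-min baseline, compound 0.03-40 uM, 40-min re-record. Spikes detected at 8x rms noise (300-5000 Hz band-pass). Readout: % change from baseline in per-burst spike-number SD.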

Assay [6] in a line: CCTE_Shafer_MEA_acute_network_burst_percentage: CCTE's Neural Acute Assay for Percentage of Network Bursts, Shafer Lab (AID 2284022).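 Further: curves fitted for loss so actives lower network burst percentage.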 In short, it runs like this:
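Network burst percentage (spikes in network bursts divided by total spikes) recorded at 37 C over 40 min baseline and 40 min after compound, 0.03-40 uM, in rat cortical cultures at DIV 13 or 15. Analysed as percent change from baseline versus DMSO.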

A short description of assay [7]: CCTE_Shafer_MEA_acute_cross_correlation_area: CCTE's Neural Acute Assay for Area of Cross Correlation, Shafer Lab (AID 2284024).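 Further: area under pooled inter-electrode spike cross-correlation near zero lag as percent change from own baseline; curves fitted for loss of cross-correlation area so actives lower synchrony.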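 On outcome: rat primary cortical neuron networks on 48-well MEA at DIV 13 or 15 with 40 min exposure.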 In short, it runs like this:
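Percent change in well-wide cross-correlation area (window around zero lag) between 40 min baseline and 40 min post-compound recordings, 37 C; rat cortical cultures on MEA at DIV 13 or 15, dosed 0.03-40 uM, wells needing >/= 10 active electrodes.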

Assay [8] can be described thus: CCTE_Shafer_MEA_acute_cross_correlation_HWHM: CCTE's Neural Acute Assay for Cross Correlation at Half Width at Half Maximum, Shafer Lab (AID 2284026).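 Further: percent change per well from pre-dose baseline in spike cross-correlogram half width; hits are a decrease in cross-correlogram half width relative to DMSO.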 In short, it runs like this:
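Per-well percent change in cross-correlogram half width at half maximum, derived from 40-min recordings before and after compound (0.03-40 uM) at 37 C. Cultures were rat cortical neurons, DIV 13 or 15, with adaptive spike detection at 8x rms.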

Assay [9] in a line: CCTE_Shafer_MEA_acute_synchrony_index: CCTE's Neural Acute Assay for Synchrony, Shafer Lab (AID 2284027).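 Further: network synchrony index of spontaneous spiking in primary rat cortical neurons on MEAs; fitted for loss of signal so actives lower synchrony relative to DMSO.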 In short, it runs like this: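 Plates equilibrated 20 min at 37 C, baseline recorded 40 min, compound (0.03-40 uM) added, then 40 min more recorded. Cells: primary rat cortical neurons, DIV 13 or 15. Per-well synchrony index change analysed in negative direction against DMSO.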

A short description of assay [10]: CCTE_Shafer_MEA_dev_firing_rate_mean: CCTE's Neural Network Formation Assay for Mean Firing Rate, Shafer Lab (AID 2284031).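 On AC50: curve fitted for loss of firing so AC50 reflects decreased mean firing rate.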 In short, it runs like this: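 Steps: seed rat cortical cells (1.5 x 10^5/well) with laminin on PEI-coated MEA; dose day 0; record DIV 5/7/9/12, full media and compound exchange after DIV 5 and 9 recordings; compute well-mean firing rate AUC.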

Assay [11] in a line: CCTE_Shafer_MEA_dev_per_burst_spike_percent: CCTE's Neural Network Formation Assay for Percent of Spikes in a Burst, Shafer Lab (AID 2284032).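 On AC50: fitted as a decrease in burst spike percentage below DMSO baseline.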 In short, it runs like this: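 Value is trapezoidal AUC over recordings on days 5, 7, 9 and 12 of the well-mean fraction of spikes falling in single-electrode bursts; rat cortical cultures exposed continuously from plating, treatment renewed DIV 5 and 9, fitted downward against DMSO.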

Assay [12] is described as follows: CCTE_Shafer_MEA_dev_active_electrodes_number: CCTE's Neural Network Formation Assay for Number of Active Electrodes, Shafer Lab (AID 2284040; active means hit-call score of the fitted dose curve at least 0.9, where 1 is the maximum;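 on AC50: potency for loss of active electrodes versus DMSO so lower counts are hits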). In short, it runs like this: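 Counts electrodes per well firing at least 5 spikes/min, recorded on days 5, 7, 9 and 12 in rat cortical cultures dosed continuously from plating (treatment refreshed DIV 5, 9). Value is the area under the curve over recordings, fitted downward relative to DMSO.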

Assay [13] is described as follows: CCTE_Shafer_MEA_dev_burst_rate: CCTE's Neural Network Formation Assay for Burst Rate, Shafer Lab (AID 2284042). In short, it runs like this:
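Developmental network assay measuring how 12-day exposure of rat cortical neuron cultures alters bursting on extracellular MEA recordings. Values are AUC of well-mean burst rate across four recording days, relative to DMSO vehicle.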

Assay [14] is described as follows: CCTE_Shafer_MEA_dev_bursting_electrodes_number: CCTE's Neural Network Formation Assay for Number of Bursting Electrodes, Shafer Lab (AID 2284043; active means hit-call score of the fitted dose curve at least 0.9, where 1 is the maximum;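 on AC50: potency is for loss of bursting electrodes relative to DMSO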). In short, it runs like this:
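Rat cortical primary neurons, 48-well MEA, 16 electrodes/well; dosing DIV 0–12, re-dosed with full media change DIV 5, 9. Recordings DIV 5/7/9/12, AxIS adaptive spike detector; bursting electrode = ≥1 burst/2 min. AUC across days; loss of signal vs DMSO.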

A short description of assay [15]: CCTE_Shafer_MEA_dev_per_burst_interspike_interval: CCTE's Neural Network Formation Assay for Burst Interspike Interval, Shafer Lab (AID 2284044). In short, it runs like this: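 Mean interspike interval within single-electrode bursts, averaged over bursting electrodes, from rat cortical cultures on MEA plates recorded on days 5, 7, 9 and 12. Continuous compound exposure from plating; trapezoidal AUC fitted downward relative to DMSO.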

A short description of assay [16]: CCTE_Deisenroth_AIME_384WELL_CTox_Active: Cytotoxicity Assessment (CTOX) in CCTE's 384-well Estrogen Receptor Transactivation Assay with AIME metabolic competence (metabolism positive), Deisenroth Lab (AID 2284037; active means hit-call score of the fitted dose curve at least 0.9, where 1 is the maximum;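 further: chemicals first conditioned 2 h by alginate-bound induced rat liver S9 before cells; activity means signal loss indicating cell death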). In short, it runs like this: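 Chemicals pre-incubated 2 hours with alginate-immobilised phenobarbital/beta-naphthoflavone-induced male Sprague Dawley rat liver S9, then conditioned medium applied 24 hour to VM7Luc4E2 cells. Viability by fluorogenic protease substrate; 10-point series 0.002 - 200 uM.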

Assay [17] in a line: CCTE_Deisenroth_AIME_384WELL_CTox_Inactive: Cytotoxicity Assessment (CTOX) in CCTE's 384-well Estrogen Receptor Transactivation Assay without AIME metabolic competence (metabolism negative), Deisenroth Lab (AID 2284039; active means hit-call score of the fitted dose curve at least 0.9, where 1 is the maximum;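 further: cell viability via live-cell protease substrate cleaved to fluorescent probe; cells exposed 24 h to medium preincubated 2 h with alginate-water beads without S9; loss of fluorescence signal means loss of viability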). In short, it runs like this: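 Fluorescence from a live-cell protease substrate, read after 24 h in VM7Luc4E2 cells, indicated viability. Test medium came from a 2 h AIME step without hepatic S9 (alginate-water microspheres); concentrations spanned 0.002 - 200 uM, single technical replicate per run.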

Assay [18] concerns the target Estrogen receptor (Homo sapiens) (UniProt P03372). The assay is described as follows: CCTE_Deisenroth_AIME_384WELL_LUC_Active: CCTE's 384-well Estrogen Receptor Transactivation Assay with AIME metabolic competence (ERTA luciferase; metabolism positive), Deisenroth Lab (AID 2284030; active means hit-call score of the fitted dose curve at least 0.9, where 1 is the maximum). In short, it runs like this:
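VM7Luc4E2 breast cells were given, for 24 hours, medium pre-incubated for 2 hours with parent chemical (0.002-200 uM, 10 concentrations) and alginate-encapsulated phenobarbital/beta-naphthoflavone-induced rat hepatic S9. Luciferase gain of signal was fitted against 17beta-estradiol; n=4 or more.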

Assay [19] has the same target. The assay is described as follows: CCTE_Deisenroth_AIME_384WELL_LUC_Shift: CCTE's 384-well Estrogen Receptor Transactivation Assay with AIME metabolic competence data shift (ERTA luciferase; difference in metabolism positive and negative), Deisenroth Lab (AID 2284041).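 Further: shift is response with S9 minus without S9 so positive means metabolism raised ER signal.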 In short, it runs like this:
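Chemicals (0.002–200 uM, 10 points) pre-incubated 2 h with alginate-encapsulated induced male Sprague Dawley rat liver S9 or S9-free, then medium applied 24 h to VM7Luc4E2 cells; luciferase. Endpoint is per-concentration difference, S9-positive minus negative.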

Inconclusive results are not listed. Some compounds were tested as several samples or in several runs, with calls that do not always agree. Active and inactive are the calls of the source. How the source made its calls, unless noted: active means hit-call score of the fitted dose curve at least 0.9, where 1 is the maximum; inactive means score below 0.9.

One may read the AC50 as the concentration giving half of the maximal activity seen.

Estrogen receptor (Homo sapiens), sequence (P03372 whole entry, looked up): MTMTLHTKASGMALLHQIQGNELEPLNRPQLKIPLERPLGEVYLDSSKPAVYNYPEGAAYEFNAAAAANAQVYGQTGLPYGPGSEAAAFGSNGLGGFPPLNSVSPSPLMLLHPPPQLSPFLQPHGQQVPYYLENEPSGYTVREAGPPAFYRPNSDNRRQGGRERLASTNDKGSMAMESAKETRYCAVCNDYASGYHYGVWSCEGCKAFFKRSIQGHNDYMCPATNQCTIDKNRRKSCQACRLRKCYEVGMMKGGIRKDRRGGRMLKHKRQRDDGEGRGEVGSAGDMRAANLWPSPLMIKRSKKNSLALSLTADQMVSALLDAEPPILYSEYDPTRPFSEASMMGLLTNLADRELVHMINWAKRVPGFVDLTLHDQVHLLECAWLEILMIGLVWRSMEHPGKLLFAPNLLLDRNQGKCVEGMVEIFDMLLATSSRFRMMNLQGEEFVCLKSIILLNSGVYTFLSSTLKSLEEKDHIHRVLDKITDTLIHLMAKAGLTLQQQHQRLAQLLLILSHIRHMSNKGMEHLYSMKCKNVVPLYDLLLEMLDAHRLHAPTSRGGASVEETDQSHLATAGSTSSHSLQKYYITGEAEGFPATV

For `C[Si](Cn1cncn1)(c1ccc(F)cc1)c1ccc(F)cc1`, the AC50 in assay [1] was 7.68 µM (active); in [3], 15.4 µM (active); in assay [6] it was 20 µM (active); in assay [7] it was 1.67 µM (active); in assay [8], 34.5 µM (active); in assay [9] it was 4.26 µM (active). Also, the AC50 in assay [12] was 4.26 µM (active); in assay [14], 8.85 µM (active). The compound was called inactive in [2], in assay [4], in assay [5], in assay [10], in assay [11] and in [13]. Further, the compound was classed as inactive in assay [15].

As for `CN(C)NC(=O)CCC(=O)O`, the call in [1], in assay [2], in assay [3], in assay [4], in assay [5] and in assay [6] was inactive. Besides, the call in assay [7], in [8] and in [9] was inactive.

Consider `C#CCC1=C(C)C(OC(=O)C2C(C=C(C)C)C2(C)C)CC1=O` (stereo not drawn), for which the compound was called inactive in assay [1], in assay [2], in assay [4], in assay [7], in assay [8] and in [10]. Also, the outcome in assay [16], in assay [12], in [13] and in assay [15] was inactive. The half-maximal activity concentration (AC50) in [3] was 12.7 µM (active); in assay [5], 19.9 µM (active); in assay [6], 14.6 µM (active); in assay [9] it was 17.8 µM (active); in [11], 9.95 µM (active); in [17], 144 µM (active). For the same compound, the AC50 in assay [14] was 4.27 µM (active).

For `CCC(=O)Nc1ccc(Cl)c(Cl)c1`, the AC50 in assay [16] is 19.8 µM (active). In addition, in assay [17], the outcome was inactive.

With `COP(=O)(OC)SCn1c(=O)oc2cc(Cl)cnc21`, the compound was classed as inactive in [18] and in assay [16]. Further, the AC50 was 100 µM (active) in assay [17] and 71.1 µM (active) in assay [19].

As to `CCOP(=S)(OCC)Oc1cc(C)nc(C(C)C)n1`, the AC50 was 50 µM (active) in assay [10], 50 µM (active) in [11], 75.9 µM (active) in assay [12] and 60.2 µM (active) in assay [14]. The compound was called inactive in assay [10], in assay [11], in assay [13] and in [15].

For the compound `CC1(C(=O)Nc2ccc(O)c(Cl)c2Cl)CCCCC1`, the call in assay [16] and in [17] was inactive.

On to `CC(Oc1cccc(Cl)c1)C(=O)O` (stereo not drawn), for which the outcome in assay [10], in assay [11], in assay [12], in assay [13], in assay [14] and in assay [15] was inactive.
